# Data reported in PubChem BioAssay AID1063 (University of Pittsburgh Molecular Library Screening Center, 2008).
# Among all 200,000 compounds or so, about 18,000 (9%) were called active. Shown is part of a subset that was picked to be rich in actives. Unmarked numbers belong to inactive results. Rule as the data show it: active = inhibition above about 50%; inactive = the rest.
# Experiment: antileishmanial activity against promastigotes – primary screen (AID 1063);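 also: promastigotes grown with compound for 44 hours at 28 °C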
# Conditions: Leishmania major promastigotes, resazurin fluorescence viability; at 10 µM; hits give high values
row,SMILES,inhibition
1,CCOC(=O)Cc1ncccc1C(=O)Nc1ccc(OC(F)(F)F)cc1,-5.35%
2,Cc1cccc(C)c1NC(=O)CSc1nnc(-c2ccccc2)n1Cc1ccc2c(c1)OCO2,53.4% (active)
3,S=C(Nc1ccc(Br)cc1Cl)NC1CCN(Cc2ccccc2)CC1,90.3% (active)
4,CC1CCCN(CC(O)COCc2ccccc2)C1 (centres undefined),11%
5,O=C1CC(N2CCN(c3ccc(F)cc3)CC2)C(=O)N1c1ccccc1 (centres undefined),-0.81%
6,COC(=O)c1ccc(Cc2ccccc2)o1,-4.65%
7,Cc1nnc(-c2ccc(Oc3ccc(C)c(C)c3)c([N+](=O)[O-])c2)o1,64.6% (active)
8,CSc1nc2ccc(NC(=O)c3c(F)cccc3F)cc2s1,15.7%
9,COc1ccc(OC)c(S(=O)(=O)Nc2cccc(-c3ccc4nncn4n3)c2)c1,-2.67%
10,COc1ccccc1N(CC(=O)Nc1ccc(C(F)(F)F)cc1)S(C)(=O)=O,1.92%
11,N#Cc1ccc(-c2ccc(F)cc2)nc1Sc1ccccc1,-13%
12,Cc1ccc2oc(=O)c3cnn(CC(=O)N(Cc4ccco4)C4CCCCC4)c3c2c1,22.1%
13,O=c1[nH]c2cccnc2n(CCNc2ncc(C(F)(F)F)cc2Cl)c1=O,-4.9%
14,Cc1cc(/C=C2\SC(=Nc3ccc(N4CCOCC4)cc3)N(C)C2=O)c(C)n1-c1cccnc1,0.4%
15,COc1cccc(NC(=O)C(Sc2nnnn2C)c2ccccc2)c1 (centres undefined),10.5%
16,CSc1ncccc1C(=O)Nc1nc2ccc(F)cc2s1,28.5%
17,CC(=O)NCCC(=O)Nc1cc(S(=O)(=O)N2CCOCC2)ccc1N1CCOCC1,0.47%
18,O=C(Nc1nnc(Cc2ccccc2)s1)c1cnccn1,1.06%
19,O=C(Nc1ccccc1Cl)c1ccc2nsnc2c1,-3.57%
20,CCOC(=O)c1c(N)nn(C(=O)c2ccccc2)c1-c1ccccc1,1.03%
21,Cc1cc(C)cc(NC(=O)N2CCCCCCC2)c1,9.55%
22,OC(COc1ccc(CN2CCSCC2)cc1)CN1CCCCC1 (centres undefined),19%
23,Nc1nc(NCCCN2CCOCC2)nc(Nc2ccccc2)c1[N+](=O)[O-],47.8%
24,COc1cc(/C=N/O)ccc1OCc1ccc([N+](=O)[O-])cc1,51.5% (active)
25,COCCN(CCOC)S(=O)(=O)c1ccc(/C(O)=C(\C#N)c2nc3ccccc3[nH]2)cc1,1.17%

row,SMILES,inhibition
1,COCc1[nH]nc2c1C(C1C=CCCC1)C(C#N)=C(N)O2 (centres undefined),45.2%
2,O=C(CCCN1C(=O)/C(=C/c2ccccc2)SC1=S)Nc1ccc(O)cc1,56.3% (active)
3,Cc1nccc(-c2ccc(-n3c(C)ccc3C)cc2)n1,41.6%
4,CCCCCCCCCCOC(=O)C[N+](C)(C)CC1CCCCC1O (centres undefined),-3.34%
5,COc1cccc(C(O)Cc2nc3ccccc3n2C)c1OC (centres undefined),9.44%
6,Brc1ccc(-c2csc(N/N=C/c3ccc4c(c3)OCO4)n2)cc1,1.9%
7,O=C(/C(=C/c1cccc(Cl)c1)c1nc2ccccc2[nH]1)c1ccccc1,101% (active)
8,Cc1ccc(NC(=S)NCCN2CCOCC2)cc1,2.32%
9,COc1ccc(NC(=S)NCCNC(C)=O)cc1,-3.38%
10,COc1ccc(C2CC(c3cccs3)=NN2C(=O)COC(=O)c2cc3ccccc3cc2O)cc1OC (centres undefined),58% (active)
11,COc1cc(/C=C/C(=O)OCC(=O)NC(=O)NCc2ccccc2)ccc1OCC#N,-1.09%
12,Cc1ccc(-c2noc(CN3CCN(Cc4ccccc4)CC3)n2)cc1,52.1% (active)
13,CCOC(=O)c1c(C)nc(-c2ccccc2)nc1NC(=O)C(C)C,14.1%
14,O=C(c1ccc2c(c1)C(=O)N(c1ccc(Cl)cc1)C2=O)N1CCN(c2ccccn2)CC1,-5.18%
15,CCCCCNC(=O)c1cccnc1SCC(=O)Nc1ccccc1OC,54% (active)
16,O=c1cc(CN2CCN(c3cccc(Cl)c3)CC2)c2cc3c(cc2o1)CCCC3,5.66%
17,CCCCN(CC)CCNC(=O)CCNC(=O)Cn1ccc2ccccc2c1=O,0.35%
18,COC(=O)c1ccc(C2CC(=O)Nc3cc(OC)c(OC)cc32)cc1 (centres undefined),53.2% (active)
19,COc1ccc(-c2[nH]ncc2CN(C)Cc2cccnc2)c(F)c1,5.13%
20,COC(C(=O)Nc1ccc(S(=O)(=O)Nc2ccc(C)c(C)c2)cc1)c1ccccc1 (centres undefined),56.7% (active)
21,CC1CCN(S(=O)(=O)c2ccc(S(=O)(=O)NCc3cccnc3)cc2)CC1,-2.4%
22,COc1cc(NC(=S)NCCSc2ccc(C)cc2)cc(OC)c1,7.14%
23,CC(=O)Nc1ccc(Nc2nc3c(S(=O)(=O)c4ccc(C)c(C)c4)nnn3c3ccccc23)cc1,3.4%
24,CCC(C)(NC(=O)c1ccccn1)C(=O)NC1CCCCC1 (centres undefined),0.94%
